Compound activity: PubChem, The Scripps Research Institute Molecular Screening Center
Wee1 stabilizer: human Wee1 degradation inhibition, primary screen. reporter increase, % at 5 µM. HeLa Luc-Wee1K328M stability, luciferase luminescence; 100% = proteasome inhibitor MG132 effect. AID 1321. hit rate 1.2% among 220,000. P30291;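 active = activation above the mean of all tested compounds plus 3 SD, set per screening run, cut at about 8.8% in these data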;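 note: cells exposed to compound for 20 h before luminescence read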
DAX1 inh-1: inhibitors of DAX1 repression of SF-1 activated StAR promoter; hit rate 1.1% among 370,000; inhibition, % at 6.8 µM; HEK293T StAR-luciferase reporter, SF-1/DAX-1 repression relief;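 active = inhibition above the mean over all tested compounds plus 3 SD, cut at about 3.6% in these data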;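 note: higher inhibition means more luminescence from relief of DAX-1 repression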
hgDAF-12 ag: hgDAF-12 agonism, primary luciferase screen; HEK293 GAL4-hgDAF12 UAS-luciferase reporter, agonist luminescence; normalized to butyrate control; activation, % at 6.8 µM; AID 687014; hit rate 1.8% among 370,000;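 active = activation above a cutoff set at the mean of all screened compounds plus 3 SD, cut at about 10% in these data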
ssDAF12 agonist: activators of S. stercoralis DAF-12 nuclear receptor; AID 652126; activation, % at 6.8 µM; HEK293 ssDAF-12/GRIP1 lit1-tk-luc reporter, luminescence; % of 3 µM dafachronic acid response; hit rate 1% among 370,000;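 active = activation above the mean over all tested compounds plus 3 SD, cut at about 0.9% in these data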
hcDAF-12 act: activates DAF-12 receptor from parasite H. contortus; activation, % at 6.8 µM; HEK293 hcDAF-12 lit1-tk-luc reporter, luminescence; 0% DMSO, 100% Δ7-dafachronic acid; hit rate 1.4% among 370,000;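 active = activation above the mean of all tested compounds plus 3 SD, cut at about 5.5% in these data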
DAX1 inh-2: NR0B1 (DAX1) inhibition. P51843. HEK293 Gal4-DAX1 luciferase reporter, luminescence. inhibition, % at 6.75 µM. hit rate 0.99% among 340,000. AID 504766;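 active = inhibition above the mean over all tested compounds plus 3 SD, cut at about 4.2% in these data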;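 note: inhibition shows as a rise in luminescence from relieved DAX1 repression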
Target sequence (P51843 207-470 limits assumed): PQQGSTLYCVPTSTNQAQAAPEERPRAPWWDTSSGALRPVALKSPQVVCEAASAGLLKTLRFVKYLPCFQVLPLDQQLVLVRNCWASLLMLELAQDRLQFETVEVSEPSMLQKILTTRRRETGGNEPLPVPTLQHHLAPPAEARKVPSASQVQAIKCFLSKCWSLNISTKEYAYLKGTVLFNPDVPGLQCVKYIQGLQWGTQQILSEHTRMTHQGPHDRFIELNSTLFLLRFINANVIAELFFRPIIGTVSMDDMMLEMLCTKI
DAX1 inh confirm: NR0B1 (human) inhibition, confirmation; shares compounds with DAX1 inh-1; HEK293T StAR-promoter luciferase reporter, SF-1/DAX-1 repression; inhibition, % at 6.8 µM; hit rate 87% among 2,400; AID 652134;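 active = inhibition above the average of every tested compound plus 3 SD, cut at about 3.8% in these data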;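 note: active compounds raise luminescence by relieving repression of the StAR reporter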
SF1 AF2mut Luc: nonselective inhibitor or artifact in SF-1 mutant DAX1 counter-screen | HEK293 StAR-luciferase, SF-1 AF2 mutant, luminescence | AID 652136 | shares compounds with DAX1 inh-1 | inhibition, % at 6.8 µM | hit rate 78% among 2,400;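 active = inhibition above the mean of all tested compounds plus 3 SD, cut at about 3% in these data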
LXRb hcDAF ctr: activates human LXR-beta, counter-screen for hcDAF-12 agonists | shares compounds with hcDAF-12 act | 3,400 tested, under 10 active | activation, % at 6.8 µM | HEK293 Gal4-LXR tk-luc reporter, luminescence, 24 h; normalized: DMSO 0%, positive control 100% | AID 743027;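 active = mean percent activation of the reporter above a cutoff set as the average over tested compounds plus their standard deviation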
Target sequence (P55055 whole entry, looked up, the tested form may be a part): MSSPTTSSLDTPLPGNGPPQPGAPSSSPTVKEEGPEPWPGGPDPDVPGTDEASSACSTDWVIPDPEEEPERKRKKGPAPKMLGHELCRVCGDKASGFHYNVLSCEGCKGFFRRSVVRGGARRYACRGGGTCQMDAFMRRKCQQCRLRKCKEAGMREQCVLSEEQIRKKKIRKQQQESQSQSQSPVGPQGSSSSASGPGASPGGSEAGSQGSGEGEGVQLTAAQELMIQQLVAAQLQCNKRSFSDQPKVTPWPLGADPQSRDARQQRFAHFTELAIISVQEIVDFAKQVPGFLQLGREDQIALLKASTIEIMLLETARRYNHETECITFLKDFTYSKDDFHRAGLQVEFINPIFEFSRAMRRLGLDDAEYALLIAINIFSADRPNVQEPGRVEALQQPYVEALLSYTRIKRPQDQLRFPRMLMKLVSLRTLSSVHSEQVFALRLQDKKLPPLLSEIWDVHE
hcDAF12 ag: hcDAF-12 agonism, confirmation assay; activation, % at 6.8 µM; HEK293 hcDAF-12 lit1-tk-luc reporter, luminescence; % of Δ7-dafachronic acid response; shares compounds with hcDAF-12 act; hit rate 61% among 3,400;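 active = mean activation across triplicate tests above the threshold derived from the earlier primary screen, cut at about 5.5% in these data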
hgDAF12 ag: confirmation of H. glycines DAF-12 agonists; shares compounds with hgDAF-12 ag; hit rate 80% among 3,300; HEK293 GAL4-hgDAF12 luciferase reporter, agonist mode; percent of butyrate response; activation, % at 6.8 µM;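 active = mean activation over triplicate wells above the hit cutoff derived from the earlier primary screen, cut at about 11% in these data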
LXRb DAF12 ctr: LXR-beta agonism as DAF-12 counter-screen | 3,300 tested, under 10 active | AID 743051 | shares compounds with hgDAF-12 ag | HEK293 Gal4-LXR luciferase reporter, 24 h | activation, % at 6.8 µM;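 active = mean activation of the triplicate above a set limit carried over from the primary screen, none filed active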
Large screens that a line does not name were inactive (follow-up assays come after a bar, where shown); ! = a repeat was not active. Most compounds without a hit are left out; they make up all but 4.6% or so of the library.

COc1ccc(S(=O)(=O)N2CCN(C(=O)CN3C(=O)NC(C)(c4ccc5ccccc5c4)C3=O)CC2)cc1 (centres undefined)	none (no result: Wee1 stabilizer)
C[C@@H]1CN([C@@H](C)CO)S(=O)(=O)c2ccc(Br)cc2O[C@@H]1CN(C)S(=O)(=O)c1ccc(F)cc1	none (no result: Wee1 stabilizer, DAX1 inh-2)
Cc1nc(Nc2nc3ccccc3o2)nc(C)c1C	DAX1 inh-1 4.6, hgDAF-12 ag 15, hcDAF-12 act 6.0 | DAX1 inh confirm 14 | SF1 AF2mut Luc 5.8 | hgDAF12 ag 16 | LXRb DAF12 ctr inactive
CC1CCC(NC(=O)c2cc3c(s2)CCCC3)CC1 (centres undefined)	DAX1 inh-1 6.1, hgDAF-12 ag 14.5 (no result: Wee1 stabilizer) | DAX1 inh confirm 6.7 | SF1 AF2mut Luc 4.5 | hgDAF12 ag 12.1 | LXRb DAF12 ctr inactive
O=S1(=O)CC(N2CCN(CCO)CC2)CN1Cc1cn(Cc2ccccc2C(F)(F)F)nn1 (centres undefined)	none (no result: Wee1 stabilizer, DAX1 inh-2)
COc1ccc(-c2nn(-c3ccccc3)cc2N)cc1	DAX1 inh-1 5.3, hgDAF-12 ag 16.2 | DAX1 inh confirm 9.2 | SF1 AF2mut Luc 5.8 | hgDAF12 ag 15.6 | LXRb DAF12 ctr inactive
O=C(Nc1ccc(OCc2ccccc2)cc1)c1ccccc1	none
COc1ccccc1[C@@]1(C)ON(c2ccccc2C(F)(F)F)C1=O	none (no result: Wee1 stabilizer)
CCCCNC(=S)Nc1ccc(-c2nc3ccc(C)cc3s2)cc1	DAX1 inh-1 7.1, hgDAF-12 ag 20.1, hcDAF-12 act 10.3 | DAX1 inh confirm 13.3 | SF1 AF2mut Luc 9.0 | LXRb hcDAF ctr inactive | hcDAF12 ag inactive | hgDAF12 ag 20.1 | LXRb DAF12 ctr inactive
C=CCN(c1ccccc1)S(=O)(=O)c1cccc(C(=O)NC2CCN(Cc3ccccc3)CC2)c1	none (no result: Wee1 stabilizer)
O=C(CSc1nc2ncccc2[nH]1)N1CCOCC1	none (no result: Wee1 stabilizer, DAX1 inh-2)
CSc1cccc(NC(=O)c2nnn(Cc3ccccc3)c2N)c1	none
S=C(NCCc1ccccc1)Nc1ncccn1	DAX1 inh-1 5.5 (no result: Wee1 stabilizer) | DAX1 inh confirm 3.9 | SF1 AF2mut Luc inactive
Cc1cc(C)n2nc(-c3ccc(F)cc3)cc2n1	DAX1 inh-1 6.6, hgDAF-12 ag 18, ssDAF12 agonist 2.9, hcDAF-12 act 9.5 (no result: Wee1 stabilizer) | DAX1 inh confirm 13 | SF1 AF2mut Luc 8.5 | LXRb hcDAF ctr inactive | hcDAF12 ag 12 | hgDAF12 ag 18 | LXRb DAF12 ctr inactive
O=C(NN=Cc1ccc2c(c1)CCN2)c1cccs1	DAX1 inh-1 6.7, hgDAF-12 ag 22.3, ssDAF12 agonist 1.5, hcDAF-12 act 9.8, DAX1 inh-2 5.6 (no result: Wee1 stabilizer) | DAX1 inh confirm 17.2 | SF1 AF2mut Luc 7.0 | LXRb hcDAF ctr inactive | hcDAF12 ag 5.6 | hgDAF12 ag 25.6 | LXRb DAF12 ctr inactive
Cc1cc(C(=O)Nc2nc(C)c(C(=O)N(C)C)s2)ccc1[N+](=O)[O-]	DAX1 inh-1 4.6, hgDAF-12 ag 13.7 | DAX1 inh confirm 13.0 | SF1 AF2mut Luc 5.4 | hgDAF12 ag 10.6 | LXRb DAF12 ctr inactive
COc1ccc(S(=O)(=O)NCC(=O)NCc2cc(=O)n(C)c(=O)n2C)cc1C	none (no result: Wee1 stabilizer)
COc1ccc(Nc2nc(-c3c[nH]c4ccccc34)cs2)cc1	hcDAF-12 act 11 | LXRb hcDAF ctr inactive | hcDAF12 ag inactive
O=C(CSc1nnc(-c2csc3c2CCCC3)o1)Nc1ccccc1	DAX1 inh-1 10.4, hgDAF-12 ag 17.7, ssDAF12 agonist 2.1, hcDAF-12 act 14.3 | DAX1 inh confirm 19.1 | SF1 AF2mut Luc 7.2 | LXRb hcDAF ctr inactive | hcDAF12 ag 18.9 | hgDAF12 ag 16.0 | LXRb DAF12 ctr inactive
O=C(Nc1ccc(N2CCCCCC2)cc1)c1ccc[nH]1	DAX1 inh-1 13, hgDAF-12 ag 15, hcDAF-12 act 7.3 (no result: Wee1 stabilizer) | DAX1 inh confirm 9.4 | SF1 AF2mut Luc 5.8 | LXRb hcDAF ctr inactive | hcDAF12 ag 10.0 | hgDAF12 ag 17 | LXRb DAF12 ctr inactive
COc1ccc(NC(=O)c2ccc3c(c2)N(C)CCS3)cc1	DAX1 inh-1 7.3, hgDAF-12 ag 23.9 (no result: Wee1 stabilizer) | DAX1 inh confirm 12.0 | SF1 AF2mut Luc 7.5 | hgDAF12 ag 18.9 | LXRb DAF12 ctr inactive
C(=NOCc1ccccc1)c1ccccn1	DAX1 inh-1 6.0, hgDAF-12 ag 17 (no result: Wee1 stabilizer) | DAX1 inh confirm 6.1 | SF1 AF2mut Luc 2.9 | hgDAF12 ag 14 | LXRb DAF12 ctr inactive
Cc1nn(-c2ccccc2)c(Cl)c1/C=N/Nc1nc2ccccc2[nH]1	DAX1 inh-1 4.8, hgDAF-12 ag 23.8, ssDAF12 agonist 1.4, hcDAF-12 act 9.5 | DAX1 inh confirm 18.0 | SF1 AF2mut Luc 6.3 | LXRb hcDAF ctr inactive | hcDAF12 ag 7.8 | hgDAF12 ag 21.9 | LXRb DAF12 ctr inactive
S=C(c1ccc(-c2ccc(Cl)cc2)o1)N1CCCCC1	DAX1 inh-1 5.3, hgDAF-12 ag 15, DAX1 inh-2 4.8 | DAX1 inh confirm 15 | SF1 AF2mut Luc 9.0 | hgDAF12 ag 20 | LXRb DAF12 ctr inactive
CN1C2=NC(c3ccc4ccccc4c3)CC(=O)N2/C(=C\c2ccccc2)C1c1ccccc1C(F)(F)F (centres undefined)	none (no result: Wee1 stabilizer, DAX1 inh-1, DAX1 inh-2)
Clc1ccc(-n2ncc3c(NCC4CCCO4)ncnc32)cc1 (centres undefined)	Wee1 stabilizer 9.6, DAX1 inh-1 7.1, hgDAF-12 ag 13.7 | DAX1 inh confirm 4.6 | SF1 AF2mut Luc inactive | hgDAF12 ag 17.0 | LXRb DAF12 ctr inactive
COc1ccc(C(=O)COC(=O)c2ccc(N(C)C)cc2)cc1	none
O=C1CCN(Cc2ccccc2)C=C1c1ccc(Cl)cc1	none (no result: Wee1 stabilizer)
CCC(C)(C)NC(=S)Nc1ccc(-c2nc3ccc(C)cc3s2)cc1	DAX1 inh-1 8.4, hgDAF-12 ag 20.2, ssDAF12 agonist 0.9, hcDAF-12 act 9.1 | DAX1 inh confirm 16.4 | SF1 AF2mut Luc 7.6 | LXRb hcDAF ctr inactive | hcDAF12 ag 5.7 | hgDAF12 ag 19.2 | LXRb DAF12 ctr inactive
COc1cccc(OC)c1C(=O)Nc1cccc(-c2ccc(N3CCOCC3)nn2)c1	DAX1 inh-1 5.1, hgDAF-12 ag 14 (no result: Wee1 stabilizer) | DAX1 inh confirm 4.0 | SF1 AF2mut Luc 3.4 | hgDAF12 ag inactive | LXRb DAF12 ctr inactive
COc1cccc(C(=O)C[n+]2cccc3cc(OC)ccc32)c1	none (no result: Wee1 stabilizer)
CN(C)CCNc1ncnc2c1cnn2-c1ccc(Cl)cc1	DAX1 inh-1 5.5, hgDAF-12 ag 18.9, hcDAF-12 act 7.8 | DAX1 inh confirm 10.0 | SF1 AF2mut Luc 6.6 | LXRb hcDAF ctr inactive | hcDAF12 ag inactive | hgDAF12 ag 13.8 | LXRb DAF12 ctr inactive
CC(/C=N/NC(=O)c1ccco1)=C\c1ccccc1	DAX1 inh-1 6.0, hgDAF-12 ag 17.7 | DAX1 inh confirm 17.9 | SF1 AF2mut Luc 9.0 | hgDAF12 ag 14.1 | LXRb DAF12 ctr inactive
